18 sequences from paper PMC11006913 can be followed below.

Changes are numbered by the printed parent chain.

Experiment in all cases: PBM; 200 nM protein, PBS
Details in all cases: dsDNA, one strand shown

Assay [1] addresses HOXB4 (Homo sapiens, UniProt P17483 148-234).
Assay [2] deals with HOXB4 (Homo sapiens, UniProt P17483 148-234, V174I).
Assay [3] concerns the target HESX1 (Homo sapiens, UniProt Q9UBX0 95-180, R165K).
The target in assay [4] is HESX1 (Homo sapiens, UniProt Q9UBX0 95-180).
Chain of HESX1 (Homo sapiens, UniProt Q9UBX0 95-180) (Q9UBX0 95-180): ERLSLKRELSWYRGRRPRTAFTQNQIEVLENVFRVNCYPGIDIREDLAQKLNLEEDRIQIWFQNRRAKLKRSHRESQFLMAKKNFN
Assay [5] addresses HESX1 (Homo sapiens, UniProt Q9UBX0 95-180, P111T).
Assay [6] addresses VAX1 (Homo sapiens, UniProt Q5SQQ9 86-172).
Assay [7] has as its target VAX1 (Homo sapiens, UniProt Q5SQQ9 86-172, T142I).
Assay [8] has as its target VAX1 (Homo sapiens, UniProt Q5SQQ9 86-172, K157R).
Assay [9] concerns the target T1, VENTX (Homo sapiens, UniProt O95231 78-163, R121Q).
T1 sequence: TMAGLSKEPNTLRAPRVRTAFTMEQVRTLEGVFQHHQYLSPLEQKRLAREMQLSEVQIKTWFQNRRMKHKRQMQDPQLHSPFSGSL

In assay [10] the target is HOXA4 (Homo sapiens, UniProt Q00056 201-287, W262R).
Chain of HOXA4 (Homo sapiens, UniProt Q00056 201-287, W262R) (Q00056 201-287 W262R): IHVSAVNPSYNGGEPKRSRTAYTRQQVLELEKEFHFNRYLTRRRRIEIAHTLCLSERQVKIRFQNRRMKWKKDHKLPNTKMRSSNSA
For assay [11], the target named is HOXA4 (Homo sapiens, UniProt Q00056 201-287, R217L).
Chain of HOXA4 (Homo sapiens, UniProt Q00056 201-287, R217L) (Q00056 201-287 R217L): as the sequence (Q00056 201-287 W262R) above, with R17L, R62W counted along it
In assay [12] the target is HOXA4 (Homo sapiens, UniProt Q00056 201-287).
Chain of HOXA4 (Homo sapiens, UniProt Q00056 201-287) (Q00056 201-287): as the sequence (Q00056 201-287 W262R) above, with R62W counted along it
Assay [13] concerns the target HOXA4 (Homo sapiens, UniProt Q00056 201-287, W262F).
Assay [14] deals with T2, VENTX (Homo sapiens, UniProt O95231 78-163, Y115F).
T2 sequence: T1 sequence with Y38F, Q44R

Assay [15] has as its target HOXA2 (Homo sapiens, UniProt O43364 129-215, R185T).
Assay [16] deals with HOXA2 (Homo sapiens, UniProt O43364 129-215, R185K).
Chain of HOXA2 (Homo sapiens, UniProt O43364 129-215, R185K) (O43364 129-215 R185K): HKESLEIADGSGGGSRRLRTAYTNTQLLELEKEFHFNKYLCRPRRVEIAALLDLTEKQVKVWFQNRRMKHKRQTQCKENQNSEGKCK
Assay [17] has as its target HOXA2 (Homo sapiens, UniProt O43364 129-215, Y150S).
For assay [18], the target named is HOXA2 (Homo sapiens, UniProt O43364 129-215).
Chain of HOXA2 (Homo sapiens, UniProt O43364 129-215) (O43364 129-215): as the sequence (O43364 129-215 R185K) above, with K57R counted along it
Assay [19] has as its target HESX1 (Homo sapiens, UniProt Q9UBX0 95-180, F115L).

Chain of HOXA2 (Homo sapiens, UniProt O43364 129-215, R185T) (O43364 129-215 R185T): as the sequence (O43364 129-215 R185K) above, with K57T counted along it
Chain of HOXA2 (Homo sapiens, UniProt O43364 129-215, Y150S) (O43364 129-215 Y150S): as the sequence (O43364 129-215 R185K) above, with Y22S, K57R counted along it
Chain of HOXB4 (Homo sapiens, UniProt P17483 148-234) (P17483 148-234): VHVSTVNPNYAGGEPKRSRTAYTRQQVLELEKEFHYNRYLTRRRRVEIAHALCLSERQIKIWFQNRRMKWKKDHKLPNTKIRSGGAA
Chain of HOXA4 (Homo sapiens, UniProt Q00056 201-287, W262F) (Q00056 201-287 W262F): as the sequence (Q00056 201-287 W262R) above, with R62F counted along it
Chain of VAX1 (Homo sapiens, UniProt Q5SQQ9 86-172, T142I) (Q5SQQ9 86-172 T142I): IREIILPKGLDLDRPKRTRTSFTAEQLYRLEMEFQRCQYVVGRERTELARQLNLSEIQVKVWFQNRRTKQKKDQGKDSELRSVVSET
Chain of VAX1 (Homo sapiens, UniProt Q5SQQ9 86-172) (Q5SQQ9 86-172): as the sequence (Q5SQQ9 86-172 T142I) above, with I57T counted along it
Chain of HOXB4 (Homo sapiens, UniProt P17483 148-234, V174I) (P17483 148-234 V174I): as the sequence (P17483 148-234) above, with V27I counted along it
Chain of VAX1 (Homo sapiens, UniProt Q5SQQ9 86-172, K157R) (Q5SQQ9 86-172 K157R): as the sequence (Q5SQQ9 86-172 T142I) above, with I57T, K72R counted along it
Chain of HESX1 (Homo sapiens, UniProt Q9UBX0 95-180, P111T) (Q9UBX0 95-180 P111T): as the sequence (Q9UBX0 95-180) above, with P17T counted along it
Chain of HESX1 (Homo sapiens, UniProt Q9UBX0 95-180, F115L) (Q9UBX0 95-180 F115L): as the sequence (Q9UBX0 95-180) above, with F21L counted along it
Chain of HESX1 (Homo sapiens, UniProt Q9UBX0 95-180, R165K) (Q9UBX0 95-180 R165K): as the sequence (Q9UBX0 95-180) above, with R71K counted along it

On to GACTCGGC, for which the binding signal in assay [1] is 7.87 upbm affinity estimate (log intensity, higher = more binding, comparable within an allelic series); in assay [2], 7.65 upbm affinity estimate (log intensity, higher = more binding, comparable within an allelic series).

On to AACAATAC, for which the binding signal in [3] was 7.27 upbm affinity estimate (log intensity, higher = more binding, comparable within an allelic series); in [4], 7.3 upbm affinity estimate (log intensity, higher = more binding, comparable within an allelic series); in [5] it was 7.19 upbm affinity estimate (log intensity, higher = more binding, comparable within an allelic series).

As to GCCCAGAC, the binding signal was 7.49 upbm affinity estimate (log intensity, higher = more binding, comparable within an allelic series) in assay [1] and 7.68 upbm affinity estimate (log intensity, higher = more binding, comparable within an allelic series) in [2].

As to GACTGGCC, the binding signal in assay [1] is 7.7 upbm affinity estimate (log intensity, higher = more binding, comparable within an allelic series); in assay [2], 7.58 upbm affinity estimate (log intensity, higher = more binding, comparable within an allelic series).

With TAAATTAA, the binding signal in assay [1] is 12.9 upbm affinity estimate (log intensity, higher = more binding, comparable within an allelic series); in assay [2], 13.6 upbm affinity estimate (log intensity, higher = more binding, comparable within an allelic series); in assay [6] it was 12.6 upbm affinity estimate (log intensity, higher = more binding, comparable within an allelic series); in assay [5], 10.1 upbm affinity estimate (log intensity, higher = more binding, comparable within an allelic series); in [7], 12.4 upbm affinity estimate (log intensity, higher = more binding, comparable within an allelic series); in assay [8], 12.4 upbm affinity estimate (log intensity, higher = more binding, comparable within an allelic series).

In the case of TCCATTAA, the binding signal in [1] is 13 upbm affinity estimate (log intensity, higher = more binding, comparable within an allelic series); in assay [9] it was 11.7 upbm affinity estimate (log intensity, higher = more binding, comparable within an allelic series); in assay [10], 10.5 upbm affinity estimate (log intensity, higher = more binding, comparable within an allelic series); in assay [11], 11.9 upbm affinity estimate (log intensity, higher = more binding, comparable within an allelic series); in assay [2], 13.6 upbm affinity estimate (log intensity, higher = more binding, comparable within an allelic series); in assay [12] it was 13.7 upbm affinity estimate (log intensity, higher = more binding, comparable within an allelic series). Also, the binding signal in [6] is 12.8 upbm affinity estimate (log intensity, higher = more binding, comparable within an allelic series); in assay [7] it was 12.2 upbm affinity estimate (log intensity, higher = more binding, comparable within an allelic series); in assay [13], 11.4 upbm affinity estimate (log intensity, higher = more binding, comparable within an allelic series); in assay [8], 12.2 upbm affinity estimate (log intensity, higher = more binding, comparable within an allelic series).

With GCCGCTCC, the binding signal in [1] is 7.92 upbm affinity estimate (log intensity, higher = more binding, comparable within an allelic series); in assay [2] it was 7.92 upbm affinity estimate (log intensity, higher = more binding, comparable within an allelic series).

Consider CGTGCCTC, for which the binding signal was 7.37 upbm affinity estimate (log intensity, higher = more binding, comparable within an allelic series) in [1] and 7.39 upbm affinity estimate (log intensity, higher = more binding, comparable within an allelic series) in [2].

With CGGGCTAG, the binding signal in [1] is 7.46 upbm affinity estimate (log intensity, higher = more binding, comparable within an allelic series); in [9], 7.92 upbm affinity estimate (log intensity, higher = more binding, comparable within an allelic series); in [14], 7.71 upbm affinity estimate (log intensity, higher = more binding, comparable within an allelic series); in [2], 7.53 upbm affinity estimate (log intensity, higher = more binding, comparable within an allelic series).

As for ACCATTAA, the binding signal in assay [1] was 13.1 upbm affinity estimate (log intensity, higher = more binding, comparable within an allelic series); in [10] it was 10.6 upbm affinity estimate (log intensity, higher = more binding, comparable within an allelic series); in assay [11], 12 upbm affinity estimate (log intensity, higher = more binding, comparable within an allelic series); in assay [2], 13.7 upbm affinity estimate (log intensity, higher = more binding, comparable within an allelic series); in assay [12] it was 14 upbm affinity estimate (log intensity, higher = more binding, comparable within an allelic series); in [13] it was 11.4 upbm affinity estimate (log intensity, higher = more binding, comparable within an allelic series).

For the sequence GACCAGGC, the binding signal in assay [1] is 7.9 upbm affinity estimate (log intensity, higher = more binding, comparable within an allelic series); in assay [9] it was 8.15 upbm affinity estimate (log intensity, higher = more binding, comparable within an allelic series); in assay [14], 8.13 upbm affinity estimate (log intensity, higher = more binding, comparable within an allelic series); in [2], 7.99 upbm affinity estimate (log intensity, higher = more binding, comparable within an allelic series).

With GCTCGTTA, the binding signal in [1] is 11.4 upbm affinity estimate (log intensity, higher = more binding, comparable within an allelic series); in assay [9] it was 10.1 upbm affinity estimate (log intensity, higher = more binding, comparable within an allelic series); in assay [2], 11.6 upbm affinity estimate (log intensity, higher = more binding, comparable within an allelic series).

Consider CCGCCTAG, for which the binding signal is 7.58 upbm affinity estimate (log intensity, higher = more binding, comparable within an allelic series) in assay [1] and 7.95 upbm affinity estimate (log intensity, higher = more binding, comparable within an allelic series) in assay [2].

As for CGCAGACC, the binding signal in assay [1] is 7.32 upbm affinity estimate (log intensity, higher = more binding, comparable within an allelic series); in assay [9], 8.16 upbm affinity estimate (log intensity, higher = more binding, comparable within an allelic series); in assay [14], 8.12 upbm affinity estimate (log intensity, higher = more binding, comparable within an allelic series); in assay [2] it was 7.36 upbm affinity estimate (log intensity, higher = more binding, comparable within an allelic series).

Consider GCCGCCGC, for which the binding signal in assay [1] is 7.18 upbm affinity estimate (log intensity, higher = more binding, comparable within an allelic series); in [9], 7.93 upbm affinity estimate (log intensity, higher = more binding, comparable within an allelic series); in assay [10], 9.6 upbm affinity estimate (log intensity, higher = more binding, comparable within an allelic series); in [14] it was 7.83 upbm affinity estimate (log intensity, higher = more binding, comparable within an allelic series); in assay [15], 6.96 upbm affinity estimate (log intensity, higher = more binding, comparable within an allelic series); in assay [11], 9.61 upbm affinity estimate (log intensity, higher = more binding, comparable within an allelic series). Moreover, the binding signal is 7.39 upbm affinity estimate (log intensity, higher = more binding, comparable within an allelic series) in assay [2]; 9.77 upbm affinity estimate (log intensity, higher = more binding, comparable within an allelic series) in assay [16]; 9.67 upbm affinity estimate (log intensity, higher = more binding, comparable within an allelic series) in assay [12]; 10.3 upbm affinity estimate (log intensity, higher = more binding, comparable within an allelic series) in assay [17]; 9.69 upbm affinity estimate (log intensity, higher = more binding, comparable within an allelic series) in assay [13]; 6.9 upbm affinity estimate (log intensity, higher = more binding, comparable within an allelic series) in [18].

Consider ATCATTAG, for which the binding signal in assay [1] is 13.5 upbm affinity estimate (log intensity, higher = more binding, comparable within an allelic series); in assay [9] it was 11.7 upbm affinity estimate (log intensity, higher = more binding, comparable within an allelic series); in assay [10], 10.6 upbm affinity estimate (log intensity, higher = more binding, comparable within an allelic series); in assay [14] it was 11.8 upbm affinity estimate (log intensity, higher = more binding, comparable within an allelic series); in [15], 12.9 upbm affinity estimate (log intensity, higher = more binding, comparable within an allelic series); in assay [11], 12.3 upbm affinity estimate (log intensity, higher = more binding, comparable within an allelic series). Besides, the binding signal in [2] was 14.2 upbm affinity estimate (log intensity, higher = more binding, comparable within an allelic series); in assay [16], 13.6 upbm affinity estimate (log intensity, higher = more binding, comparable within an allelic series); in [12] it was 14.1 upbm affinity estimate (log intensity, higher = more binding, comparable within an allelic series); in assay [6], 13.2 upbm affinity estimate (log intensity, higher = more binding, comparable within an allelic series); in assay [7] it was 13.1 upbm affinity estimate (log intensity, higher = more binding, comparable within an allelic series); in assay [17], 10.9 upbm affinity estimate (log intensity, higher = more binding, comparable within an allelic series). The binding signal in assay [13] was 12 upbm affinity estimate (log intensity, higher = more binding, comparable within an allelic series); in [18], 12.7 upbm affinity estimate (log intensity, higher = more binding, comparable within an allelic series); in [8], 13.1 upbm affinity estimate (log intensity, higher = more binding, comparable within an allelic series).

On to TCATTAAA, for which the binding signal in assay [1] is 13.1 upbm affinity estimate (log intensity, higher = more binding, comparable within an allelic series); in [10] it was 10.8 upbm affinity estimate (log intensity, higher = more binding, comparable within an allelic series); in assay [15] it was 12.5 upbm affinity estimate (log intensity, higher = more binding, comparable within an allelic series); in assay [11], 12.5 upbm affinity estimate (log intensity, higher = more binding, comparable within an allelic series); in assay [2], 13.8 upbm affinity estimate (log intensity, higher = more binding, comparable within an allelic series); in assay [16] it was 13.1 upbm affinity estimate (log intensity, higher = more binding, comparable within an allelic series). Further, the binding signal in assay [12] is 13.9 upbm affinity estimate (log intensity, higher = more binding, comparable within an allelic series); in assay [6] it was 13 upbm affinity estimate (log intensity, higher = more binding, comparable within an allelic series); in assay [7] it was 13 upbm affinity estimate (log intensity, higher = more binding, comparable within an allelic series); in assay [17] it was 10.9 upbm affinity estimate (log intensity, higher = more binding, comparable within an allelic series); in assay [13] it was 11.9 upbm affinity estimate (log intensity, higher = more binding, comparable within an allelic series); in [18], 12.3 upbm affinity estimate (log intensity, higher = more binding, comparable within an allelic series). In addition, the binding signal in assay [8] was 12.9 upbm affinity estimate (log intensity, higher = more binding, comparable within an allelic series).

For TATTAATA, the binding signal was 12.7 upbm affinity estimate (log intensity, higher = more binding, comparable within an allelic series) in [1]; 13.3 upbm affinity estimate (log intensity, higher = more binding, comparable within an allelic series) in [2]; 8.46 upbm affinity estimate (log intensity, higher = more binding, comparable within an allelic series) in assay [19].
